About 14,000 (4.5%) of roughly 310,000 compounds showed an effect of 50% or more. The effect is printed as a negative number. Many of the other results were omitted from the sample, so strong results are more common in it than they were.
Target: human ether-à-go-go-related gene (hERG) potassium channel (human, UniProt Q12809)
Test: primary screen, population patch clamp on CHO cells stably expressing hERG; higher = less effect of the substance
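Note: peak tail current of the secondary pulse compared with the same well before compound.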

Chain of human ether-à-go-go-related gene (hERG) potassium channel (Q12809 whole entry, looked up): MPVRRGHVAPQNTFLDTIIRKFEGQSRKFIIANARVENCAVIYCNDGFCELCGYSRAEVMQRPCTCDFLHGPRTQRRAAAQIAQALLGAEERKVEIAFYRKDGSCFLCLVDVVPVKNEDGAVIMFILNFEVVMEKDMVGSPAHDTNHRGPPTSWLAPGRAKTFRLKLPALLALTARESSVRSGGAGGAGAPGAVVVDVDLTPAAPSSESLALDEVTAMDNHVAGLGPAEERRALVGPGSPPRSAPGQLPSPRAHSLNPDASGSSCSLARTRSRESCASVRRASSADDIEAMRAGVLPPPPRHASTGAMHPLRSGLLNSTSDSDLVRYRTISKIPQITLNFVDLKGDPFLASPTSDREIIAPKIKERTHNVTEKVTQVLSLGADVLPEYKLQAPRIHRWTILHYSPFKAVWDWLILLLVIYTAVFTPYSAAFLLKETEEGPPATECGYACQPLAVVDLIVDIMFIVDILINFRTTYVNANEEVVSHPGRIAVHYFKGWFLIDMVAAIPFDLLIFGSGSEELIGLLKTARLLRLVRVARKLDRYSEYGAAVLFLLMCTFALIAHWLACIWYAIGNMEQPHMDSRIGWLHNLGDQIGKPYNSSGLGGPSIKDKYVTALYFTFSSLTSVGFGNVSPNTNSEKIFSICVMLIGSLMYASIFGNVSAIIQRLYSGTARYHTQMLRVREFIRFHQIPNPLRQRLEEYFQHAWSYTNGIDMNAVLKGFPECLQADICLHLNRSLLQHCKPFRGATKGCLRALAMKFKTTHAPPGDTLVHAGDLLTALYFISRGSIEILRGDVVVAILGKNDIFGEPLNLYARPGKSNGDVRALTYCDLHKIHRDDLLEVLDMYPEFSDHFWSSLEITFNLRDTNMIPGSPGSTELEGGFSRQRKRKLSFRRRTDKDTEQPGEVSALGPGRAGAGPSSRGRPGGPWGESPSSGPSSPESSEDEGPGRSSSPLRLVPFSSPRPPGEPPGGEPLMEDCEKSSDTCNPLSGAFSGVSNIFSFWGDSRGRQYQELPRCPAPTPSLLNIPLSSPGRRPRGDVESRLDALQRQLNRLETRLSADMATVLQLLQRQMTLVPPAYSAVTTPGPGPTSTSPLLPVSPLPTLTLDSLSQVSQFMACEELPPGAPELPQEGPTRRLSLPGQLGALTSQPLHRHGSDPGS

Compound | hERG current change (%, negative = inhibition) at 10uM [%]
Cc1ccc(-c2n[nH]c(=S)n2/N=C\c2ccco2)cc1 | 24.1
O=C(OCc1ccccc1)C1=NNC2C(=O)N(Cc3ccccc3)C(=O)C12 (stereo not shown) | 16.2
c1ccc(Nc2ccccn2)nc1 | 7.19
COc1ccc(C)cc1NC(=O)c1nnn(Cc2cccc(F)c2)c1N | 7.11
CCN(CC)S(=O)(=O)c1ccc(NCc2ccccc2)nc1 | -11.3
Nc1c2c(nc3sc4c(c13)CCCC4)CCCCC2 | -6.3
CCN(CC)C(=O)C1CCCN(Cc2sccc2C)C1 (stereo not shown) | 11.6
Brc1ccc(-c2cnc(-c3cccs3)o2)cc1 | -3
COc1cccc(CN(CC(=O)NCc2ccc(F)cc2)C(=O)c2ccco2)c1 | -39.2
Cc1ccc(OCC(=O)Oc2c(C)cccc2C)cc1 | 16.8
COc1ccc(C(=O)Nc2ccccc2C(N)=O)cc1 | -18.9
OCCC1CN(Cc2cnc(-c3cccc4ccccc34)nc2)CCN1C1CCCCC1 (stereo not shown) | -13.2
CCc1cc(=O)oc2cc(C)cc(OCC(=O)NCCCn3ccnc3)c12 | -55.3
Cn1c(=O)c2c(nc(OCc3ccccc3)n2C)n(C)c1=O | 4.72
O=C(O)/C=C/c1cn(Cc2ccccc2)nc1-c1cccnc1 | 12
COc1ccc(/C=C(\NC(=O)c2ccccc2)C(=O)N/N=C/c2cccnc2)cc1 | -5.03
CN(C(=O)COC(=O)c1ccc2c(=O)n3c(nc2c1)CCC3)C1CCS(=O)(=O)C1 (stereo not shown) | 10.5
Cl.Clc1ccc(CNCC2CCCO2)c(Cl)c1 (stereo not shown) | -2.74
CC(=O)c1ccc(NC(=O)Cn2cnc(S(=O)(=O)N3CCC(C)CC3)c2)cc1 | 21.4
COc1cccc(N2CCN(S(=O)(=O)c3ccc(-n4cnnn4)cc3)CC2)c1 | 16.6
O=C(CN1CC=C(c2ccccc2)CC1)Nc1c(Cl)cccc1Cl | 4.21
CN(C)S(=O)(=O)N1CCN(CC(O)COc2ccc3cc(Br)ccc3c2)CC1 (stereo not shown) | -25.6

Compound | hERG current change (%, negative = inhibition) at 10uM [%]
O=C1CC(c2ccccc2)CC(O)=C1C=NC1CCCC1 (stereo not shown) | -5.2
CCN(CC1CCCN(CCc2cccc(F)c2)C1)C(=O)c1cc(C)oc1C (stereo not shown) | -66.8
CCCn1c(N2CCN(C)CC2)nc2c1c(=O)[nH]c(=O)n2C | -13.5
O=C(COC(=O)C1CCN(c2ccc(C(F)(F)F)cn2)CC1)Nc1ccc(F)cc1[N+](=O)[O-] | 13
C#CCOCCOCCOCCNc1nc(N2CCN(C(=O)CCCCCCCCCCNC(=O)[C@H](CO)n3cc(CCCSC)nn3)CC2)nc(N2CCN(C(=O)CCCCCCCCCCNC(=O)[C@H](CO)n3cc(CCCSC)nn3)CC2)n1 | 4.57
CC(=O)Nc1cccc(C(=O)Nc2ccc(S(=O)(=O)N3CCCCC3)cc2)c1 | -10.3
Cc1ccc(C)c(OCCC(=O)NCCc2ccc(Cl)cc2)c1 | 21.6
Cn1c(CCN2CCCCC2)nc2cc(NS(=O)(=O)c3ccc(F)cc3)ccc21 | -67.6
COc1ccc(Nc2nc(N)nc(CN3CCN(c4ccc(F)cc4)CC3)n2)cc1 | -69.5
O=C(NCCC1=CCCCC1)C1CCN(Cc2cnn(-c3ccccc3)c2-n2cccc2)CC1 | -51.8
O=C(CN(Cc1ccco1)C(=O)CNS(=O)(=O)c1ccc(F)cc1)NCc1ccco1 | -8.87
O=C(Oc1ccc(/C=N/Nc2nc(N3CCCCC3)nc(N3CCCCC3)n2)cc1)c1ccco1 | -9.1
Cc1ccc(S(=O)(=O)N2CCN(Cc3nc4ccccc4n3C)CC2)cc1 | -53.5
COC(=O)c1cc(S(=O)(=O)NCC2CCN(Cc3ccccc3F)CC2)c[nH]1 | -21.4
COCCOC(=O)C1=C(C)Nc2ncnn2C1c1ccco1 (stereo not shown) | 2.64
COc1cc(Cl)cc(C#N)c1OCC(=O)O | 11
Cc1cccc(-n2cnc3cc(C(=O)N4CCCCC4)ccc32)c1 | -21.3
CC1CCCN(C(=O)C2CCN(CCCc3ccccc3)CC2)C1.O=C(O)C(=O)O (stereo not shown) | -47.5
CCOc1ccccc1C(=O)NC1CC2CCCC(C1)N2Cc1ccc(C)cc1 (stereo not shown) | -65.2
COc1ccc(N2CCN(CCNC(=O)C3CCN(S(=O)(=O)c4cccs4)CC3)CC2)cc1 | -50.7
Cc1ccc(-n2ncc3c2CC(C)(C)CC3NC(=O)c2ccncc2)cc1 (stereo not shown) | -72.2
